# High-throughput results as filed in PubChem.
# D1 antag: antagonists of human D1 dopamine receptor; AID 504652; P21728; 3.2% of 360,000 active; HEK293 TREx D1 cells, calcium flux, dopamine EC80; stronger effect = lower value; activity change, negative = inhibition, % at 10 µM; in the data active = activity change below about -30%; also: % is scaled to controls: 0 for no effect and ±100 for the full control effect
# Target sequence (P21728 whole entry, looked up): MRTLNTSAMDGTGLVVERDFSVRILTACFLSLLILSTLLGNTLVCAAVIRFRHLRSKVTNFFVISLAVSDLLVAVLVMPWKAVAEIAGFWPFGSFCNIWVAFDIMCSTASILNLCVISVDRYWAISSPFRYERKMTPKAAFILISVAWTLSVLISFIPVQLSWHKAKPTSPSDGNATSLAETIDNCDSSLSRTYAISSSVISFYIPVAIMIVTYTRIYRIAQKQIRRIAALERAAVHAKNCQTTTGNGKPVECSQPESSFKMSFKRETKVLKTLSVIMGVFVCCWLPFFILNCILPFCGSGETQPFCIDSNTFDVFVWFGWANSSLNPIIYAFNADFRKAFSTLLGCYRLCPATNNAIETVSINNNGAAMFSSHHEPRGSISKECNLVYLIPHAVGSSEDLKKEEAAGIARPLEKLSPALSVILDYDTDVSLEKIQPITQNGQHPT
#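 Using tetracycline-induced force-coupled D1 Hek293 cells and a calcium dye, signals were followed for 180 s after compound, then for 180 s after EC80 dopamine, to detect inhibitors.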
# D3 antag: blocks the human D3 dopamine receptor; D3R cells, DiscoveRx beta-arrestin luminescence, antagonist mode; stronger effect = lower value; AID 652054; 2.5% of 360,000 active; max response, negative = inhibition, %; P35462; in the data active = max response below about -50%; also: % is scaled to controls: 0 for no effect and ±100 for the full control effect
#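 Cells plated overnight at 1500 cells/well, then exposed to library compounds with dopamine controls for 90 minutes at 37 degrees C. DiscoveRx reagent added for 30–60 minutes at room temperature; luminescence read, quantitative HTS format.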
# D1 ag: activates the human D1 dopamine receptor; P21728; HEK293 T-REx D1 cells, calcium flux, agonist mode; activation, % at 2 µM; 1% of 360,000 active; in the data active = activation above about 30%; also: 0% is about no effect
#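 Agonism was scored from calcium flux recorded over 180 s (1 read/s) after pintool compound addition, following a 10-cycle baseline. Cells were inducible force-coupled HEK293 TREx D1, plated overnight at 30 C and loaded with no-wash calcium dye.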
# D1 PAM: enhances dopamine response at the human D1 receptor; HEK293 TREx D1 cells, calcium flux, dopamine EC20 potentiation; potentiation, % at 10 µM; P21728; 0.036% of 360,000 active; in the data active = potentiation above about 30%; also: 0% is about no effect
# D3 ag: agonists of human D3 dopamine receptor; P35462; D3R DiscoveRx beta-arrestin cells, luminescence, 90 min; max activation, %; 0.58% of 410,000 active; AID 652048; in the data active = max activation above about 30%; also: 0% is about no effect
#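 Cells at 1500/well, incubated overnight, then treated with pinned compounds (dopamine as control) for 90 min at 37 degrees C. DiscoveRx reagent added for 30 - 60 minutes at room temperature; luminescence read.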
# * marks the source's active call; other numbers are inactive results; · = no result shown; ! = not active in a repeat. Sampled rows, rich in hits. Any-hit rate of the full collection: about 6%.
SMILES,D1 antag,D3 antag,D1 ag,D1 PAM,D3 ag
COc1cc(C2NC(=O)NC(C)=C2C(=O)Nc2cc(C)cc(C)c2)ccc1O (configuration not stated),8,·,0,-1,4
COc1ccc(N2C(=O)CC(N3CCN(c4ccccc4F)CC3)C2=O)cc1 (configuration not stated),3,-66*,1,2,4
CCc1cccc(C)c1NC(=O)CSc1nc2ccccc2n1CC(=O)N(C)C,-35*,-11,0,-2,1
CC(=O)Nc1nonc1-c1nnc(SCc2ccccc2F)n1C,-14,·,1,-2,10
O=C(N/C(=C\c1cccnc1)C(=O)N1CCOCC1)c1ccco1,-33*,0,1,-6,-1
NC[C@H](O)c1ccc(O)c(O)c1,3,-29,7,-7,47*!
C/C(=N\NC(=O)C(=O)Nc1cccc(C(F)(F)F)c1)c1ccc(Cl)s1,-39*,8,7,-3,8
Clc1cccc(N2CCN(c3nc4ccccc4c4nc(-c5ccccc5)nn34)CC2)c1,0,·,1,-4,-10
CCc1ccc(NC(=O)C2=CC=CN3CCS(=O)(=O)N=C23)cc1,9,1,0,7,6
O=S(=O)(Nc1cc(Cl)ccc1-n1cncn1)c1ccccc1Cl,-3,-30,2,2,-2
COc1ccc(N2CC(NC(=O)c3cccs3)CC2=O)cc1OC (configuration not stated),·,·,2,4,1
Cc1ccc(S(=O)(=O)c2cn(CC(=O)Nc3ccc4c(c3)OCO4)c3ccc(C)cc3c2=O)cc1,2,·,1,-2,-4
COCc1oc2ccc(NS(=O)(=O)c3ccc(C)cc3)cc2c1C(=O)OC,5,·,0,-2,9
CC(=O)Nc1ccc(NC(=O)C(C)OC(=O)/C(C#N)=C/c2ccc(N(C)C)cc2)cc1 (configuration not stated),-5,-14,84*,-3,-2
COc1ccc(-c2nc3ccccc3o2)cc1NC(=O)c1cccc2c(Cl)cccc12,5,·,2,-2,3
COc1ccccc1OCCOCCOc1ccc(C)cc1[N+](=O)[O-],-6,7,3,-4,0
Cc1cc(C)[n+]2n1C(=O)C(c1ccccc1)=C2[O-],0,-13,2,0,50*!
O=C(Nc1ccccc1)c1ccc[n+](Cc2ccc([N+](=O)[O-])cc2)c1,37,-56*,2,0,-25
COC(=O)c1ccccc1NC(=O)CN1CCC(n2nnc3cc(F)ccc32)CC1,-14,-15,0,-2,-4
Cc1nn2c(=O)cc(COC(=O)c3cccc(NC(=O)c4ccc(F)cc4)c3)nc2s1,3,·,-2,0,13
COc1cc(CC(=O)OCC(=O)N2CC(=O)Nc3ccccc32)cc(OC)c1OC,-33*,-13,1,-4,-1
CC(=O)c1ccc(N2CCN(C(=O)Nc3ccc(C(C)C)cc3)CC2)cc1,-47*,6,5,-4,-4
COc1cc(/C=C(\C#N)c2nc3ccccc3[nH]2)ccc1OCc1cccc(C(F)(F)F)c1,17,·,0,-2,-6
CCN(CCCNC(=O)c1ccc(Sc2ccc(F)cc2)c(NC(C)=O)c1)c1ccccc1,9,·,3,-1,10
COC(=O)c1[nH]c2cc(OC)ccc2c1NC(=O)CCN1CCCC(C)(C)C1,23,-56*,0,-4,-63
SMILES,D1 antag,D3 antag,D1 ag,D1 PAM,D3 ag
CCN(C(=O)CSc1nc(C)nc2sc(C)c(C)c12)C1CCS(=O)(=O)C1 (configuration not stated),-33*,9,0,0,9
CCOC(=O)N1CCc2c(sc(NCc3cccc(F)c3)c2C(=O)Nc2ccc(OCC)cc2)C1,6,·,0,-2,-7
CC/C(C)=N/Nc1ccc(S(=O)(=O)N2CCCC2)cc1[N+](=O)[O-],-48*,-5,2,-1,-9
C[C@@H]1C/C=C/C=C/C=C/C=C/[C@H](O[C@@H]2O[C@H](C)[C@@H](O)[C@H](N)[C@@H]2O)C[C@@H]2O[C@](O)(C[C@@H](O)C[C@H]3O[C@@H]3/C=C/C(=O)O1)C[C@H](O)[C@H]2C(=O)O,·,·,·,·,7
CC(C)(C)C(=O)N1CCN(c2c(Cl)cccc2[N+](=O)[O-])CC1,-52*,3,2,-6,1
O=C(CCc1c[nH]c2ccccc12)NCCc1ccc(Cl)cc1,-33*,3,0,0,2
O=C(NCCCn1ccnc1)c1ccccc1Br,-11,-10,3,2,-2
Cc1c(Cl)cccc1-c1ccc(C(=O)Nc2ccc(F)cc2)o1,-14,·,17,-3,-18
Cc1cccc(CCN2C(Nc3ccccc3)=NC[C@@H]2CC(C)C)c1,-19,-18,215*,11,-25
Cc1ccc(C(=O)O)cc1N1CCCC1=O,-8,-51*,0,-1,-5
COc1ccc(CCNC(=O)c2ccc(CN3CCC(Cc4ccccc4)CC3)cc2)cc1,-8,-17,3,1,-9
CCOc1ccc(-c2nonc2NC(=O)c2oc3ccc(Cl)cc3c2C)cc1,-32*,·,1,3,-9
CCc1ccc(NC(=O)c2ccc(-c3ccccc3)s2)cc1,-6,·,3,-3,-11
CCc1ccc(C2=CC(c3c(F)cccc3Cl)n3c(nc4ccccc43)N2)cc1 (configuration not stated),-8,·,39*,-1,1
Cc1cccc(Nc2nc3c(S(=O)(=O)c4ccc(Br)cc4)nnn3c3ccsc23)c1C,-7,·,2,-3,-3
O=[N+]([O-])c1ccccc1OCC(O)CN1CCN(CC(O)COc2ccccc2[N+](=O)[O-])CC1 (configuration not stated),-46*,-93*,9,0,-5
CC(C)OCCCN(C)C1CCN(S(=O)(=O)c2ccc(-c3cc(C(F)(F)F)no3)s2)CC1,-27,-84*,29,-8,-8
CCN(C(=O)C(=O)Nc1ccc2nc3n(c(=O)c2c1)CCCCC3)c1ccc(F)cc1,-39*,·,1,2,9
CCc1cccc(NS(=O)(=O)c2cc(-c3cnc(C)o3)ccc2OC)c1,7,·,-1,-1,8
CC1Cc2ccccc2N1CC(=O)Nc1ccc2c(c1)OCCCO2 (configuration not stated),-5,-1,1,-2,67*
CCc1ccc2occ(CC(=O)Nc3ccc(C)c(C)c3)c2c1,-1,·,15,-2,1
COc1ccc(NC(=O)c2oc3ccc(S(=O)(=O)N4CCC5(CC4)OCCO5)cc3c2C)cc1Cl,-28,·,-2,-3,24
COc1ccc(OC)c(NC(=O)CN2C(=O)CCc3cc(S(=O)(=O)N4CCCCC4)ccc32)c1,4,·,2,0,-14
Cc1cccc(-n2nnnc2SCc2csc(-c3ccccc3)n2)c1,-26,-2,42*,-2,7
